Experimental data taken from PubChem BioAssay (NCI).
This is part of a sample that, as a whole, favours compounds with a hit. Of some 79,000 tested, about 15% had one in any assay. No stated cut-off is given here; in the data, active means growth inhibition above about 70%; inactive means the rest.

Experiments:
[1] = NCI Yeast Anticancer Drug Screen. Data for the rad50 strain (AID 155);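 further: 0% = growth of vehicle-only cultures of the same strain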; conditions: S. cerevisiae rad50 strain growth inhibition, active compounds read high; at 50.0 µM unless noted
Outline: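 DNA repair mutant yeast, compound exposure, growth read-out; inhibition is taken relative to vehicle.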

[2] = NCI Yeast Anticancer Drug Screen. Data for the mec2-1 strain (AID 157); conditions: S. cerevisiae mec2-1 strain, active compounds read high; at 50.0 µM unless noted
Outline: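 Cells of the genetically defined mec2-1 yeast strain are incubated with test compound. Inhibition of growth is calculated against vehicle-treated controls.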

[3] = NCI Yeast Anticancer Drug Screen. Data for the sgs1 mgt1 strain (AID 161);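 further: 0% = growth of cultures given vehicle only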; conditions: S. cerevisiae sgs1 mgt1 strain, active compounds read high; at 50.0 µM unless noted
Outline: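 Mutant yeast exposed to compound; growth scored against vehicle-only wells.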

[4] = NCI Yeast Anticancer Drug Screen. Data for the cln2 rad14 strain (AID 165);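 further: 0% = growth equal to vehicle treated cultures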; conditions: S. cerevisiae cln2 rad14 strain, active compounds read high; at 50.0 µM unless noted
Outline: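 The screen exposed genetically defined yeast (cln2 rad14) to test compounds and scored growth inhibition relative to vehicle-treated controls.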

[5] = NCI Yeast Anticancer Drug Screen. Data for the bub3 strain (AID 167); conditions: S. cerevisiae bub3 mutant strain, active compounds read high; at 50.0 µM unless noted
Outline: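 In this screen, a yeast mutant lacking normal mitotic checkpoint function is challenged with compound. Relative growth versus vehicle gives the inhibition value.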

[6] = NCI Yeast Anticancer Drug Screen. Data for the mlh1 rad18 strain (AID 175); conditions: S. cerevisiae mlh1 rad18 strain growth inhibition, active compounds read high; at 50.0 µM unless noted
Outline: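 Compound-treated yeast growth, normalised to vehicle controls. Strain bears defined DNA repair mutations.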

Measured: growth inhibition

O=C1c2cc(F)ccc2-c2c(F)ccc(F)c21
inactive: [1] 38.1% | [2] 8.7% | [3] 27.7% | [4] 11.1% | [5] 23.6% | [6] 23.5%

CCn1c(CCCc2nc3c([nH]2)c(=O)n(C)c(=O)n3C)nc2c1c(=O)n(C)c(=O)n2C
inactive: [1] 6.65% | [2] -38.8% | [3] -45.1% | [4] 33.2% | [5] -40.7% | [6] -15.3%

CCC1([N+](=O)[O-])COC(CCc2ccccc2)OC1 (stereo not given)
inactive: [1] 6.3% | [2] -20.9% | [3] 10.8% | [4] -30.1% | [5] -0.25% | [6] -19.9%

CN1C2=NCCN2C(=O)c2cc(Cl)ccc21
inactive: [1] 1.05% | [2] -21.9% | [3] 15.6% | [4] 8.65% | [5] 13.7% | [6] 9.9%

Cc1cccc(NC(=O)Nc2ccccc2Cl)n1
inactive: [1] 23.5% | [2] -3.6% | [3] 24.4% | [4] 25.7% | [5] 13.2% | [6] 16.6%

COc1cc(CC(=O)C(=O)O)ccc1O
inactive: [1] 0.85% | [2] -2.95% | [3] 4.35% | [4] -14.7% | [5] 2.2% | [6] -1.95%

COc1cccc2c(SC)c(C)[nH]c12
inactive: [1] 14.9% | [2] -0.4% | [3] 18.8% | [4] -0.05% | [5] -19.8% | [6] 14.8%

OCCNc1cccc2ccccc12
inactive: [1] 31.6% | [2] -4.15% | [3] 35.2% | [4] 18.9% | [5] 8.8% | [6] 37.4%

CCC(C(N)=O)c1ccccc1 (stereo not given)
inactive: [1] -16.3% | [2] -5.65% | [3] 13.9% | [4] -6.75% | [5] -3.9% | [6] -3.6%

O=C(CCc1ccccc1)On1nnc2ccccc2c1=O
inactive: [1] -19.1% | [2] -14.2% | [3] -29.8% | [4] 9.9% | [5] -14.6% | [6] -29.1%

C/C(=N\NC(=S)Nc1ccccc1)[C@H]1C2CCC(C2)C1C/C=C\CCCC(=O)O (stereo not given in full)
inactive: [1] 26.1% | [2] 17.3% | [3] 25.9% | [4] 48.1% | [5] 37.5% | [6] 13.4%

CCc1cc(C)c(C)cc1O
inactive: [1] -28.8% | [2] -31.6% | [3] -38.9% | [4] 0.5% | [5] -24.9% | [6] -22.4%

Cc1ccc(NCC2CC/C(=C\c3ccc(Cl)cc3)C2=O)cc1 (stereo not given)
inactive: [1] -43.8% | [2] -22.8% | [3] -33.4% | [4] -50.5% | [5] -10.2% | [6] -32.3%

Cc1cc(=O)n2nc(CSc3nnc(N)s3)sc2n1
inactive: [1] -0.7% | [2] 0.5% | [3] 7.35% | [4] 5.55% | [5] 10.5% | [6] 4.2%

C1=C(Nc2ccccc2)C(=Nc2ccccc2)C=C(Nc2ccccc2)C1=Nc1ccccc1
inactive: [1] -17.2% | [2] -4.25% | [3] -3.1% | [4] 7.1% | [5] 1.65% | [6] 5.4%

NC1CC(c2ccccc2)NC(c2ccccc2)C1 (stereo not given)
inactive: [1] 10.7% | [2] -2.9% | [3] -4.8% | [4] -8.5% | [5] -14.8% | [6] 16.2%

CN(/C(=N/C(=S)NCc1ccccc1)SCc1ccccc1)c1ccccc1
inactive: [1] 38% | [2] 29.6% | [3] 35.6% | [4] 9.45% | [5] 38.1% | [6] 58%

CC(C)COC(=O)C(CC(C)C)NC(=O)C(C)O (stereo not given)
inactive: [1] 5.95% | [2] -17.4% | [3] -13.3% | [4] 10.8% | [5] -14.7% | [6] 6.6%

COC(=O)C(Br)C(Br)c1cc(OC)c(OC)c(OC)c1 (stereo not given)
inactive: [1] 48.2% | [2] 9.6% | [3] 2.3% | [4] 40% | [5] 10.4% | [6] 14.2%

COc1ccc(/C=C/c2ccc(OC)cc2)cc1
inactive: [1] 13.3% | [2] -8.1% | [3] 0.6% | [4] -13.4% | [5] 8.7% | [6] 5.8%

CN(C)C(=O)Sc1ccc(C(C)(C)C)cc1
inactive: [1] 8.3% | [2] -8.1% | [3] -15.7% | [4] -41.5% | [5] -1.65% | [6] -28.2%

Clc1ccc(OCC(COc2ccccc2)Oc2nc(-c3ccccc3)nc(-c3ccccc3)n2)cc1 (stereo not given)
inactive: [1] -14.2% | [2] 2.25% | [3] 3.1% | [4] -5.8% | [5] -8.6% | [6] -17.1%

CCCCc1cc(C(=O)OC/C(C)=N/NC(N)=O)c2ccccc2n1
inactive: [1] -6.7% | [2] 25.8% | [3] 18.9% | [4] -27.6% | [5] 35.8% | [6] 9.45%

CC(=O)CSc1c(-c2ccccc2)c(=O)n(-c2ccccc2)c(=S)n1-c1ccccc1
inactive: [1] -3.8% | [2] -10.1% | [3] -13.2% | [4] -2.3% | [5] -8.5% | [6] 3.85%

CC(Oc1ccccc1)C(=O)NC(=S)Nc1cccc2ccccc12 (stereo not given)
inactive: [1] -10.2% | [2] -3.5% | [3] -3.35% | [4] -19.6% | [5] 20.9% | [6] 4.85%

CCOc1cccc(C=N)c1O
inactive: [1] 35.8% | [2] -0.55% | [3] 51.9% | [4] 36.4% | [5] -1.75% | [6] 46.5%

COC1=C2C[C@H](C)C[C@H](OC)[C@H](O)[C@@H](C)/C=C(\C)[C@H](OC(N)=O)[C@H](OC)/C=C\C=C(/C)C(=O)NC(=C(/C=N/N3CCN(C)CC3)C1=O)C2=O
inactive: [1] 7.15% | [2] 0.05% | [3] -7.8% | [4] -8.75% | [5] 2.75% | [6] 18.8%

FC(F)(F)C1CCCCC1[Si](C1CCCCC1C(F)(F)F)C1CCCCC1C(F)(F)F (stereo not given)
inactive: [1] 32.8% | [2] -11.2% | [3] 13.7% | [4] 10.5% | [5] -5.55% | [6] 5.7%

CC/C(=N/NC(N)=O)c1ccc(C)cc1
inactive: [1] -11.9% | [2] -11.8% | [3] -10.2% | [4] -21.1% | [5] 2.75% | [6] -8.9%

CC(=O)NC1(NC(C)=O)C2CC(C1Cc1ccccc1)C(C)(C)C2C (stereo not given)
inactive: [1] 4.75% | [2] -14.7% | [3] -18.6% | [4] -11.6% | [5] -43.5% | [6] -38.5%

O=C(O)c1ccc([N+](=O)[O-])cc1Br
inactive: [1] 3.5% | [2] -2.85% | [3] -4.65% | [4] -45% | [5] -23.6% | [6] 6.2%

CC(C)C1Oc2ccc(Br)cc2C1O (stereo not given)
inactive: [1] 11.2% | [2] 8.15% | [3] 2.25% | [4] -13.1% | [5] 18.7% | [6] 5.6%

CCOC(=O)c1cnc(NN)[nH]c1=O
inactive: [1] -5.3% | [2] -4.9% | [3] -10.6% | [4] -46.4% | [5] -13.8% | [6] -4.65%

O=C(COc1ccc(Cl)cc1)Nc1cc(Cl)c(Cl)cc1Cl
inactive: [1] -1.55% | [2] -7.2% | [3] 3.1% | [4] -17.7% | [5] 11.2% | [6] 1.3%

Cn1cnc([N+](=O)[O-])c1Sc1nc2cc(Cl)c(F)cc2[nH]1
inactive: [1] -35.6% | [2] -27.9% | [3] -31.9% | [4] 8.5% | [5] -25.1% | [6] -29.4%

CN(C)c1ccc(Cc2ccc(N(C)C)cc2N)cc1
inactive: [1] -0.85% | [2] 2.2% | [3] 2.75% | [4] 10.1% | [5] -25.2% | [6] -4.05%

COC(=O)C(CCC1(C)OCCO1)C(C)=O (stereo not given)
inactive: [1] -10.4% | [2] -0.85% | [3] -9% | [4] 7.65% | [5] -1.55% | [6] -13%

CN(C)c1ccc(NC(=O)C(c2ccccc2)c2ccccc2)cc1
inactive: [1] 6.8% | [2] -14.6% | [3] 0.4% | [4] -23.8% | [5] 4.35% | [6] -12.9%

CC1(C)C2=CC3(C)N(CN2c2ccccc21)c1ccccc1C3(C)C (stereo not given)
inactive: [1] 17.1% | [2] 24.4% | [3] 18.8% | [4] 7% | [5] 12.9% | [6] 15.9%

Nc1ccc(S(=O)(=O)CCS(=O)(=O)c2ccc(N)cc2)cc1
inactive: [1] 5.65% | [2] -4.5% | [3] 0.55% | [4] -25.1% | [5] 4.45% | [6] 0.8%
